SMILES strings stand for the structures. Where “and” joins values, the source holds several entries; their conditions need not be identical. Equal entries are not always repeated. This is part of a sample that, as a whole, favours compounds with a hit. Of some 83,000 tested, about 20% had one in any assay.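 For each line, cells grew in 96-well plates with the test compound present at a single concentration for 48 hours.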 Unmarked numbers belong to inactive results. Calls of active or inactive are those of the source. The calls were made as follows: active = growth percent below 10; inactive = the rest.

The subject of the assay is MDA-MB-468 breast. Briefly: NCI-60 one-dose screen, 48 h (100 = growth as untreated, 0 = no growth, -100 = all killed). The following applies: 10 µM unless noted.
In the case of `Cc1sc2ncnc(Sc3nc4ccccc4[nH]3)c2c1C`, the growth is -86.6% (active). As for `Cc1ccc(=O)[nH]n1`, the figure is 103% and 104%; as for `CC1=C(C#N)C(C)(C)C(C#N)=C(C)N1`, 98.6%; as for `Clc1ccc(OCc2nc(-c3ccccc3)n[nH]2)c(Cl)c1`, 99.1%. As for `O=C(COc1ccc(/C=C2\C(=O)Nc3cc(Cl)ccc32)cc1)Nc1ccc(Cl)cc1`, the figure is 86.8%.

On to `OCCN1CCN(CCO)CC1`, for which the growth was 107% and 103% and 105%. As for `COc1ccc(C(=O)/C=C/c2ccc(Oc3nc(NCCO)nc(N4CCOCC4)n3)c(OC)c2)cc1`, the figure is 63.4%; as for `CC(=O)Nc1ccc(C(=O)/C=C/c2ccc(N(C)C)cc2)cc1`, 95.6%. As for `Cc1[nH]c(=O)[nH]c(=O)c1Br`, the growth was 107%. As to `C=CCn1c(SCC(=O)Nc2cccc(C(=O)/C=C/c3cccc([N+](=O)[O-])c3)c2)nc2ccccc2c1=O`, the growth was 89.2%. As to `C[C@@H]1CC2C3CCC4=CC(=O)C=C[C@]4(C)[C@@]3(Cl)[C@@H](O)C[C@]2(C)[C@@]1(OC(=O)c1ccco1)C(=O)CCl` (stereo not given in full), the growth was 104%. Consider `O=C(c1ccccc1)c1c(/C=C/c2ccc(Cl)cc2)nc2ccccc2c1/C=C/c1cccs1`, for which the growth is 94.3%.

`CS(=O)(=O)c1ccc(-c2nc3cc(Cl)ccc3n2CC(=O)NO)cc1`: the growth is 96%.

Regarding `Fc1cc(F)cc(NNC(=S)c2ccccc2)c1`, the growth is 43.5%. As for `COc1ccc(C(c2cc(OC)c(OC)c(OC)c2)n2cncn2)cc1O` (stereo not given), the figure is 7.88% (active); as for `COC(=O)c1c2c(c(C)[n+]([O-])c1C)C(=O)C=CC2=O`, -33% (active); as for `O=C(Nc1ccc(N=Cc2c(O)[nH]c3ccccc23)cc1)Nc1nccs1`, -2.28% (active). As for `COc1cc(/C=C/C(=O)c2ccc(NC(=O)CSc3nnc(-c4ccc5nc(-c6ccccc6)[nH]c5c4)o3)cc2)cc(OC)c1OC`, the figure is 94.9%. As for `C1=C2CCCC3=Cc4ccccc4OC23Oc2ccccc21`, the figure is 25.5%; as for `COC1C(O)CC(OC2CC(OC3CC(O[C@@H]4C(=O)c5c(cc6cc(OC7CC(OC8CC(O)C(O)C(C)O8)C(O)C(C)O7)c(C)c(O)c6c5O)CC4[C@H](OC)C(=O)O)OC(C)C3O)OC(C)C2O)OC1C` (stereo not given in full), 15.8%; as for `CC1(/C=N/NC(N)=S)NC(=O)NC1=O` (stereo not given), 102%. Turning to `CC1CCC(C(=O)O)N1` (stereo not given), the growth was 106%. As for `Cn1c(=O)c2[nH]c(SCC(=O)Nc3ccc(C(=O)/C=C/c4ccccc4Cl)cc3)nc2n(C)c1=O`, the figure is 76.4%; as for `NNC(=O)c1ccc(C(=O)NN)cc1`, 102%.

Consider `O=C(CSc1nnnn1-c1ccccc1)Nc1ccc(Oc2ccccc2)cc1`, for which the growth is 115%.

As for `C#Cc1nc(C(C)=O)cs1`, the growth is 90.5%. Then `CC1C=CC(OC(=O)C(C)(O)CCC(O)(C(=O)OC2CC(O)C(C(C)C)CC2(C)O)C(C)C)(C(C)C)CC1` (stereo not given), with -69.9% [4.63 µM] (active); and `COc1cccc(Nc2nccc(Nc3ccc4[nH]ncc4c3)n2)c1`, with -45.5% (active). `COc1cc(C(=O)N2N=C(c3ccc(S(C)(=O)=O)cc3)CC2c2ccco2)cc(OC)c1OC` (stereo not given): the growth was 36.7%. Take `N=c1c(S(=O)(=O)c2ccccc2)cc2c(=O)n3ccccc3nc2n1C1CCCC1`: the growth is 88.1%. As for `O=C1OC(C(Cl)(Cl)Cl)OC1C(Cl)(Cl)Cl` (stereo not given), the figure is 109%. As for `O=C1/C(=C/c2ccc([N+](=O)[O-])cc2)COc2ccc(O)c(O)c21`, the growth is -90.9% (active). Then `O=C(/C=C\c1cccc([N+](=O)[O-])c1)c1ccccc1`, with -13.8% (active). As for `CN1C(=O)/C(=C/c2ccc(C(=O)Nc3ncc(Cc4ccccc4Cl)s3)cc2)SC1=S`, the figure is 40.3%; as for `NC1=CC(=O)C(=O)c2cccnc21`, 81.3%.

On to `CC(=O)Oc1c(Cl)cccc1-c1ccccc1`, for which the growth is 100%. Regarding `COc1cc(C(=O)/C=C/c2cccnc2Nc2ccccc2)cc(OC)c1OC`, the growth was -93.8% (active).

As to `Cn1cc(-c2noc(-c3cn(C)c4ncccc34)n2)c2cc(Cl)ccc21`, the growth is 91.3%. On to `CN(C)c1cccc2[nH]c(-c3[nH]ncc3Nc3ccnc(N)n3)nc12`, for which the growth is -67.5% (active). As for `Nc1nc(N)c2c(n1)NC(c1ccccc1)CC(c1ccc(Nc3nc(NCCO)nc(Nc4ccc(Cl)cc4)n3)cc1)=N2` (stereo not given), the figure is -70.1% (active).

Source of the values: PubChem BioAssay (NCI).
